# Screening results from PubChem.
# In the library only some 2.2% were active in any assay of this set; here they are far more common.
# TMEM16A act: mouse TMEM16A channel activation, primary screen; HEK293 TMEM16A/YFP-H148Q/I152L, iodide quench fluorescence; active compounds read low; B-score at 10 µM; 0.3% of 340,000 active; AID 623877;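 active means fluorescence-ratio B-score plate-corrected deviation score at least 3 library SD below zero, with starting fluorescence score within 5 deviations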;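 further: channel opened by trigger with iodide after compound preincubation; score built on the fluorescence ratio of max minus min over baseline; more negative score means more quench and so TMEM16A activation or potentiation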
# GRK2 aptamer HTS: human GRK2 inhibition via aptamer displacement; P25098; bead flow cytometry, FAM-aptamer displacement from GRK2; inhibition of aptamer binding, % at 10 µM; 0.59% of 330,000 active;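 active means inhibition of aptamer binding above 40%, roughly 3 SD of noise, on plates passing a quality check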;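 further: median bead fluorescence of bound FAM aptamer so fluorescent compounds give negative values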
# TLR4-MyD88 BLA: blocks binding of human TLR4 to MyD88 | O00206+Q99836 | HeLa CL3-4 TLR4/MyD88 BLA complementation, FRET ratio | inhibition, % at 8.4 µM | 0.18% of 200,000 active | AID 861; in the data active means inhibition above about 25%
# TLR9-MyD88 block: blocks human TLR9 binding to MyD88 | Q9NR96+Q99836 | CHO BLA complementation TLR9-MyD88, CCF4 FRET ratio | AID 504734 | inhibition, % at 4.98 µM | 0.21% of 340,000 active;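 active means inhibition above the mean over all tested compounds plus 3 SD, cut at about 21% in these data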
# NOD2-RIPK2 inh: inhibitors of human NOD2-RIPK2 interaction | CHO BLA complementation NOD2-RIPK2, CCF4 ratio | inhibition, % at 4.98 µM | 0.38% of 360,000 active; in the data active means inhibition above about 21%
# TMEM16A inh: inhibitors of mouse TMEM16A calcium-activated chloride channel. Q8BHY3. HEK293 TMEM16A/YFP iodide influx fluorescence, ionomycin. normalized B-score (activity score, 25-100; higher = stronger inhibition) at 10 µM. 1.2% of 310,000 active. AID 588511;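 active means ratio plate-corrected score three or more library SD toward inhibition, starting fluorescence score within five deviations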;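 further: score derived from kinetic fluorescence span divided by baseline fluorescence per well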
# Hits are given with their value; 0 = inactive; - = no result shown.
SMILES,TMEM16A act,GRK2 aptamer HTS,TLR4-MyD88 BLA,TLR9-MyD88 block,NOD2-RIPK2 inh,TMEM16A inh
COc1ccc(OC)c(C2=Nn3c(nnc3-c3cccc(OC(C)C)c3)SC2)c1,-5,0,0,0,0,0
C[C@@H](OC(=O)N1CCCCC1)[C@H]1O[C@]2(C)CCCC[C@H]1O2,0,0,-,0,0,-
Cc1sc2cc3c(c(C(=O)c4ccccc4)[n+]2c1C)-c1cccc2cccc-3c12,-,0,0,-,-,100
CCSc1nsc(NC(=O)Nc2cccc(F)c2)n1,0,0,-,0,0,100
COc1ccc(CSc2ccc(S(=O)(=O)N3CCCC3)cn2)cc1F,-,-,-,0,0,-
CC1CC(C)CN(S(=O)(=O)c2ccc3oc(=O)ccc3c2)C1 (stereo unspecified),0,0,-,0,0,0
Cc1ccc(-c2noc(CCCC(=O)Nc3cccnc3)n2)cc1,0,0,0,0,0,25
CCc1nnc(NS(=O)(=O)c2ccc(N=Cc3c(C)[nH]n(-c4ccc(Cl)cc4)c3=O)cc2)s1,0,0,0,0,0,0
CCN1/C(=C/C=C/C=C/c2sc3ccccc3[n+]2CC)Sc2ccccc21,-,89,0,-,-,0
N#CC1=C(N)NC(SCC(=O)Nc2ccc(Br)cc2)=C(C#N)C12CCCCC2,0,0,0,0,0,100
Cc1ccccc1S(=O)(=O)Cc1ccc(C(=O)NC(C)c2ccccc2)o1 (stereo unspecified),0,0,-,0,0,0
CCOC(=O)N1CCN(C(=O)COc2cc(=O)n(C)c3ccccc23)CC1,0,0,0,0,0,25
Cc1nc2ccc(NC(=O)c3cccs3)cc2c(=O)n1Cc1ccc(Cl)cc1,0,0,0,0,0,100
CC1CN(C(=S)NC(=O)c2ccc(Cl)cc2)CC(C)O1 (stereo unspecified),0,0,-,0,0,0
Cc1ccc(Sc2ccc(NC(=O)CCN3C(=O)NC4(CCCC4)C3=O)cc2)c(C)c1,-24,0,-,0,0,-
Clc1ccc2c(c1)C(N1CCNCC1)Cc1ccccc1S2 (stereo unspecified),0,0,0,0,0,25
COc1ccc(CN2C(=O)C(CC(=O)NC3CCCCC3)CC(C(=O)N(C)C)=C2C)cc1 (stereo unspecified),-,-,-,0,0,-
CCCCn1c(SCC(=O)NC(C)(C)C)nnc1-c1ccco1,0,0,0,0,0,25
Cc1ccc(C(C#N)c2ccc(C(=O)c3ccc(F)cc3)cc2)cc1 (stereo unspecified),0,0,0,0,0,25
COc1cc(C(=S)N2CCOCC2)ccc1OC(=O)c1cccc(C)c1,0,0,-,0,0,25
CCCCNC(=O)c1nc(C2CCN(S(=O)(=O)c3ccc(C(F)(F)F)cc3)CC2)oc1-c1ccccc1,-,-,-,-,0,-
Cc1ccc(/C=N/Nc2ncc(Cl)cc2Cl)s1,0,0,0,0,0,25
COC(=O)c1cc(S(=O)(=O)NCCc2ccc(C)cc2)c[nH]1,0,0,-,0,0,25
CCCOc1ccc2ccccc2c1/C=C1\SC(=O)NC1=O,0,-,-,0,0,100
CCN1C(=O)/C(=C2\SC(=S)N(NC(=O)c3ccccc3O)C2=O)c2ccccc21,0,0,-,0,0,100
SMILES,TMEM16A act,GRK2 aptamer HTS,TLR4-MyD88 BLA,TLR9-MyD88 block,NOD2-RIPK2 inh,TMEM16A inh
CCC1(CC)C(=O)N(c2ccccc2)C(=N)N(c2ccccc2)C1=O,0,-,-,0,0,-
CCCc1cc(-c2[nH]ncc2-c2ccc3c(c2)OCCCO3)c(O)cc1O,0,0,0,0,0,25
CC(C)(C)CC(C)(C)c1ccc(OCCOCC[N+](C)(C)Cc2ccccc2)cc1,0,0,-,0,0,25
CC(=O)c1cccc(NC(=S)NC2CCCCCCC2)c1,0,0,-,0,0,0
CCc1nc2c(OCc3ccc(F)c(F)c3)cccn2c1N(C)C(=O)c1ccncc1,-,-,-,-,0,-
CC(C)(C)[C@@H]1COC(=O)[C@H](Cc2ccc(F)cc2)C/C=C\C[C@H](CC(=O)N(CCO)Cc2ccccc2)C(=O)N1,0,0,-,0,0,-
CCC(=O)N1CCC(C)(C(=O)NCc2ccc(F)cc2)C1 (stereo unspecified),-,-,-,-,0,-
Cc1ccc(F)c(S(=O)(=O)NC(=O)C2(C)CCN2C(=O)Cc2cccs2)c1 (stereo unspecified),-,-,-,-,0,-
O=S(=O)(NC1CCCCC1N1CCOCC1)c1ccc(Cl)cc1 (stereo unspecified),0,0,0,0,0,0
S=C(NCCSCc1ccc(Cl)c(Cl)c1)Nc1ccccc1,0,0,0,0,0,100
COC(=O)C1=CN(c2ccc(F)cc2)C(N)=C(C#N)C1c1ccc(-c2ccccc2)cc1 (stereo unspecified),-,-,-,-,0,-
CC(C)=CCc1c(O)cc2oc3c(CC=C(C)C)c(O)c(O)c(CC=C(C)C)c3c(=O)c2c1O,0,0,-,0,0,100
CCOC(=O)c1cccnc1SCc1cc(=O)n2ccccc2n1,0,0,0,0,0,25
CC1CCC(NC(=O)Cn2cnc3sccc3c2=O)CC1 (stereo unspecified),-4.8,0,-,0,0,-
Cc1ccc(NC(=O)NC2CCCN2S(=O)(=O)c2ccc(Cl)cc2)cc1 (stereo unspecified),0,0,0,0,0,0
COc1ccccc1N=c1oc2c(OC)cccc2cc1C(=O)NCc1ccco1,0,0,0,0,0,25
COc1cccc(/C=N/NC(=O)CCc2n[nH]c(=O)[nH]c2=O)c1O,0,0,0,0,0,0
CSc1ccc(/C=C(/NC(=O)c2ccccc2)C(=O)NCCN2CCOCC2)cc1,0,0,-,0,0,0
CC(C)CC(N)c1csc(NC(=O)c2cc(C(C)(C)C)nn2Cc2ccccc2)n1 (stereo unspecified),-,-,-,-,0,-
CC1(c2ccc(OC(F)F)cc2)NC(=O)N(/N=C/c2c(O)ccc3ccccc23)C1=O (stereo unspecified),-4.7,0,0,0,0,0
CCCCN(C=O)c1c(CC)nc2c(OCc3ccccc3C)cccn12,-,-,-,-,0,-
Cc1cc(/C=N/n2cnnc2)c(C)n1-c1ccc(OCc2ccc(Cl)cc2Cl)cc1,0,0,0,0,0,100
CC(C)C[C@H]1CN(CCCC[C@H]2CNC(=O)C(=O)N2CC2CCCCC2)C(=O)C(=O)N1CC1CCCCC1,-,-,-,-,0,-
